This is part of a sample that, as a whole, favours compounds with a hit. Of some 83,000 tested, about 20% had one in any assay.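 Testing used 96-well plates and a 48-hour single-concentration exposure. Example: -40 means 40% of the starting cells died.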 Unmarked numbers belong to inactive results. Active and inactive are the calls of the source. How the source made its calls: active means growth percent below 10; inactive means the rest.

The subject of this experiment is MDA-MB-468 breast. Description: NCI-60 one-dose screen, 48 h (100 = growth as untreated, 0 = no growth, -100 = all killed). Conditions: 10 µM unless noted.
In the case of `COc1cc(-c2nc3ccccc3o2)cc(CN2CCN(c3ccccc3)CC2)c1O`, the growth was 76.3%.

With `CCN1CCN(C(=O)[C@]23CCC(C)(C)C[C@H]2C2=CC[C@@H]4[C@@]5(C)Cc6c([nH]c7ccccc67)C(C)(C)[C@@H]5CC[C@@]4(C)[C@]2(C)CC3)CC1`, the growth was 84.7%.

As to `Cc1csc(/N=C(N)/N=C(\N)c2cccc(Br)c2)n1`, the growth was 79.7%. Regarding `COc1cnc2c(c1)C(=O)c1c-2n(CCCn2ccnc2)c(=O)c2cc(Cl)ccc12`, the growth was -11.2% (active). For the compound `C#CC(C)(O)c1ccc(Cl)cc1` (stereo not given), the growth is 94.5%.

For `O=S(=O)(NCCCNc1cc(-c2cn(-c3ccccc3)nc2-c2cccc(O)c2)ccn1)c1ccc(F)cc1`, the growth is -1.5% (active). To `COS(=O)(=O)c1ccc(Br)cc1` belongs 102%; to `Cc1ccc(C(=O)N(CCCN)[C@@H](c2nc3cc(Cl)ccc3c(=O)n2Cc2ccccc2)C(C)C)cc1`, -84.4% (active).

For the compound `COc1cc2nc3c(=O)n(-c4ccc(C#N)cc4)cnn3c(=O)c2cc1OC`, the growth was 97.4%. On to `CCCCCCCCCCCC[n+]1ccc2ccccc2c1`, for which the growth was -30% (active). The same measure for `C=C(C)[C@@H]1CC[C@]2(CO)CC[C@]3(C)[C@H](CC[C@@H]4[C@@](C)(CCCN)[C@H](C(=C)C)CC[C@]43C)[C@@H]12`: -71.4% (active). The same measure for `CCCCCc1ccc(S(=O)(=O)Nc2cc(-c3csc(NC(=O)CN4CCN(CCO)CC4)n3)ccc2OC)cc1`: 69.1%. The same measure for `Cc1[nH]c(C(=O)Nc2ccc(C(N)=O)cc2N2CCOC(C)C2)c(Cl)c1Cl` (stereo not given): 102%. As for `O=C(N=Nc1c(O)[nH]c2ccccc12)Nc1ccc(F)cc1`, the growth is 103%. For `CNc1ccc(CSc2ccc(C)cc2)cc1`, the growth is 15.6%. The same measure for `CCn1c(CN2CCN(Cc3ccccc3)CC2)nc2cc(NC(=O)c3cccs3)ccc21`: -86.6% (active); for `Cc1ccc(C(=O)Nc2ccccc2N)cc1`: 79.1%; for `Clc1ccc(-c2nc(-c3ccco3)cn3ccnc23)cc1`: -5.8% (active). As for `O=C(CCc1nnc2sc(-c3ccc(Cl)cc3Cl)nn12)c1nc2ncccc2[nH]1`, the growth is -66% (active). With `CCCCNC(=O)Oc1ccc(/C(=C(/C)Cc2ccc(OC)cc2)c2ccc(OCCN3CCCC3)cc2)cc1`, the growth is 53.5%.

Turning to `CC(C)C[C@@H](C(=O)N[C@H](C(=O)OC1CCCC1)c1ccccc1)[C@H](O)C(=O)NO`, the growth is 16.9%. The same measure for `O=c1cc(/C(=C2/C=CC=N2)c2ccc[nH]2)c2cc(Cl)ccc2o1`: 2.6% (active); for `CNC1=C([N+](=O)[O-])C(c2ccc(OC)cc2)C(C#N)=C(c2ccc[nH]2)O1` (stereo not given): 96.1%. Regarding `ClCC1(Cn2cnc3c(Cl)nc(Cl)nc32)COC1`, the growth is 19.4%.

Regarding `C[C@@H]1C=C2C(=O)O[C@@H]3CC[C@H](C1)[C@]23O`, the growth is 11.4%.

`O=C(Nc1ccncc1)C(=O)c1cn(S(=O)(=O)c2ccc(Oc3ccccc3)cc2)c2ccccc12`: the growth was 55.4%. Turning to `O=C(c1ccccc1)N(CCCl)C(=O)N(CCCl)C(=O)c1ccccc1`, the growth is 111%. To `COc1ccc(N2C(=O)CC(c3cc(OC)c(OC)c(OC)c3)C3C2=NC(=O)N3C)cc1` (stereo not given) belongs 98.9%. `CN(C)CCCNc1c2ccccc2nc2c1oc1ccc(Cl)cc12`: the growth was 5.14% (active). To `Nc1nc(Cl)nc2c1ncn2C1O[C@H](CO)[C@@H](O)[C@@H]1F` (stereo not given in full) belongs 5.22% (active); to `O=C(Nc1cnn2ccc(N3CCC[C@@H]3c3cc(F)ccc3F)nc12)N1CC[C@H](O)C1`, 88.7%; to `NNc1nc(-c2cccnc2)nc2c1sc(=S)n2-c1ccccc1`, 115%. Take `COC(=O)C1(NC(=O)CNC(=O)OCc2ccccc2)CCCC1`: the growth is 96.1%. Take `CC1CCN(S(=O)(=O)c2ncsc2-c2ccccc2)CC1`: the growth was 94.4%.

`CC(C)c1ccc(/C=N/N=C(N)N)cc1`: the growth is 35.3%. To `O=C(/C=C/c1ccc(F)cc1)N1CCN(C(=O)/C=C/c2ccc(C(F)(F)F)cc2)CC1` belongs 117%; to `COC(=O)[C@]1(C)CCC[C@]2(C)[C@H]3C[C@H]4C(C(C)C)=C[C@]3(CC[C@H]21)[C@@H]1C(=O)N(CCC#N)C(=O)[C@@H]14`, 86.9%. In the case of `O=C(/C=C/c1ccc(F)cc1)Nc1ncc(Cc2ccc(F)cc2)s1`, the growth was 8.11% (active). Consider `COc1cc(C)cc2oc3oc(=O)c(C(=O)c4cc5cc(Br)ccc5o4)cc3c(=O)c12`, for which the growth is 107%.

On to `CN(C)c1ccc(-c2cc(-c3c[nH]c4ccccc34)nc(N)c2C#N)cc1`, for which the growth was 39.7%.
